Laboratory results reported in PubChem BioAssay (NCATS).
Results filed as inconclusive are left out. The source made the active and inactive calls. Calls follow the shape of the dose curve; as a rule, active = well fitted cell-killing curve with a large enough effect; inconclusive = small, poorly fitted or top-dose-only effect, or effect the other way; inactive = no such curve, though single readings can be large or run the other way.

Test: Quantitative High-Throughput drug screen in 47 multiple myeloma cell lines against the NCATS MIPE library collection: KMS28BM_JCRB cell viability assay (AID 1919874); also: nearly all actives have a fitted effect of over 35% in size
Conditions: CellTiter-Glo ATP, 48 h; series mostly up to 45.8 µM; viability, % of control: at the top concentration
Source text: PI: Beverly A. Mock Ph.D.
Laboratory of Cancer Biology and Genetics,
Center for Cancer Research, National Cancer Institute,
National Institute of Health, Bethesda, Maryland
Drug resistance and disease progression are common in multiple myeloma (MM) patients, underscoring the need for new therapeutic combinations. […] We hypothesized that effective combinations would reduce MYC expression and enhance p16 activity. […] These preclinical data identify potentially useful drug combinations for evaluation in drug-resistant MM and reveal potential mechanisms of combined drug sensitivity.
Described herein is the primary MIPE qHTS used to cherrypick compounds. Validated compounds were then further tested for potential synergistic activiy.
[1] Peat TJ, Gaikwad SM, Dubois W, Gyabaah-Kessie N, Zhang S, Gorjifard S, Phyo Z, Andres M, Hughitt VK, Simpson RM, Miller MA, Girvin AT, Taylor A, Williams D, D'Antonio N, Zhang Y, Rajagopalan A, Flietner E, Wilson K, Zhang X, Shinn P, Klumpp-Thomas C, McKnight C, Itkin Z, Chen L, Kazandijian D, Zhang J, Michalowski AM, Simmons JK, Keats J, Thomas CJ, Mock BA. Drug combinations identified by high-throughput screening promote cell cycle transition and upregulate Smad pathways in myeloma. Cancer Lett. 2023 Aug 1;568:216284. doi: 10.1016/j.canlet.2023.216284. Epub 2023 Jun 24. PMID: 37356470; PMCID: PMC10408729.
SEQUENCE No. (e.g., 1, 2, 3, etc.); […] (e.g., Cells, Incubation, Reagent, etc.); VALUE and DESCRIPTION.
1; Cells; 5 uL; white, solid bottom 1536-well Greiner assay plate.
2; Compounds; 23 nL; Kalypsis pin tool (Wako USA) equipped with a 1536-well pin head to transfer to the assay plates.
3; Incubation; 48 hours; 37C incubation.
4; Reagent;5uL; CellTiter Glo (Promega).
5; Detector; 425V; Luminescence; Viewlux PerkinElmer.
NOTES (numbers refer to Sequence numbers above)
1. The cell-based screening methods employed in this study were like those previously published. Briefly, the corresponding myeloma cell lines were screened in 1,536-well plates with 500 cells, 5-uL per well for inhibition of cell viability (assessed by measuring ATP levels with CellTiterGlo).
2. NCATS MIPE 4.0 library of approved and investigational drugs were added using the Kalypsis pin tool. Wells treated with DMSO only for 100% viability and media only for 0% viability were used as controls.
3. The assay plates were covered and incubated for 48 hours in a 37C, 5% CO2 incubator with controlled humidity.
4. After 48 hours, CellTilter-GloTM luminescent substrate mix (Promega) reagent was added to the assay plate and plates we incubated for 5 min at room temperature.
5. Signal was measured as median relative luminescence units on a ViewLux (PerkinElmer) multiplate reader.
[1] Heske CM, Davis MI, Baumgart JT, Wilson K, Gormally MV, Chen L, Zhang X, Ceribelli M, Duveau DY, Guha R, Ferrer M, Arnaldez FI, Ji J, Tran HL, Zhang Y, Mendoza A, Helman LJ, Thomas CJ. Matrix Screen Identifies Synergistic Combination of PARP Inhibitors and Nicotinamide Phosphoribosyltransferase (NAMPT) Inhibitors in Ewing Sarcoma. Clin Cancer Res. 2017 Dec 1;23(23):7301-7311. doi: 10.1158/1078-0432.CCR-17-1121. Epub 2017 Sep 12. PMID: 28899971; PMCID: PMC6636827.
Potency is read from the fitted curve at half-maximal effect.

| SMILES | viability, % of control | Potency |
| --- | --- | --- |
| CN1CCN(C(=O)O[C@H]2c3nccnc3C(=O)N2c2ccc(Cl)cn2)CC1 | 115% (inactive) | – |
| Cn1cc(C2=C(c3cn(C4CCN(Cc5ccccn5)CC4)c4ccccc34)C(=O)NC2=O)c2ccccc21 | 111% (inactive) | – |
| Cc1cccc(C)c1NC(=O)CN1CCCC1=O | 114% (inactive) | – |
| COc1ccc(C(=O)c2c(C)n(CCN3CCOCC3)c3ccccc23)cc1 | 112% (inactive) | – |
| CC1=C2C[C@@H]3[C@@H](CC=C4C[C@@H](O)CC[C@@]43C)[C@@H]2CC[C@]12O[C@H]1C[C@H](C)CN[C@H]1[C@H]2C | 106% (inactive) | – |
| Cc1sc2c(c1C)C(c1ccc(Cl)cc1)=N[C@@H](CC(=O)OC(C)(C)C)c1nnc(C)n1-2 | – | 105 nM (active) |
| COC[C@@H](NC(C)=O)C(=O)NCc1ccccc1 | 101% (inactive) | – |
| NCC1(CC(=O)O)CCCCC1 | 105% (inactive) | – |
| CN(C)CCN(C)CCc1ccc(Cl)c(Cl)c1 | 97% (inactive) | – |
| COC1(CS(=O)c2ccccc2)CCN(CCc2c[nH]c3ccc(F)cc23)CC1 (configuration not stated) | – | 743 nM (active) |
| C[C@@H]1O[C@@H](O[C@H]2C[C@@H](O)[C@]3(CO)[C@H]4[C@H](O)C[C@]5(C)[C@@H](C6=CC(=O)OC6)CC[C@]5(O)[C@@H]4CC[C@]3(O)C2)[C@H](O)[C@H](O)[C@H]1O | – | 20.9 nM (active) |
| O=C1CC[C@@]2(O)[C@H]3Cc4ccc(O)c5c4[C@@]2(CCN3CC2CC2)[C@H]1O5 | 93.8% (inactive) | – |
| CC(O)(CS(=O)(=O)c1ccc(F)cc1)C(=O)Nc1ccc(C#N)c(C(F)(F)F)c1 (configuration not stated) | 95.7% (inactive) | – |
| COc1ccc2c(c1OC)CN1CCc3cc4c(cc3C1C2)OCO4 (configuration not stated) | 75.5% (inactive) | – |
| CN(C)[C@@H]1C(=O)C(C(N)=O)=C(O)[C@@]2(O)C(=O)C3=C(O)c4c(O)cccc4[C@@](C)(O)[C@H]3C[C@@H]12 | 103% (inactive) | – |
| Cn1c(CCCC(=O)O)nc2cc(N(CCCl)CCCl)ccc21 | 119% (inactive) | – |
| Fc1ccc(C(OCCN2CCN(CCCc3ccccc3)CC2)c2ccc(F)cc2)cc1 | – | 13200 nM (active) |
| O=C(O)C(=O)c1cn(Cc2ccccc2)c2ccc(-c3ccc(OC(F)(F)F)cc3)cc12 | 86.9% (inactive) | – |
| CNCC(O)c1ccc(O)cc1 (configuration not stated) | 144% (inactive) | – |
| CNC(=O)c1ccc(N2C(=S)N(c3ccc(C#N)c(C(F)(F)F)c3)C(=O)C23CCC3)cc1F | 86.8% (inactive) | – |
| C[C@@H]1[C@@H](CC(C[C@H]2O[C@@H]3O[C@]4(C)CC[C@@H]5[C@H](C)CC[C@@H]([C@H]2C)[C@@]35OO4)C[S+](=O)([O-])c2ccc(COC(=O)N(C)C)cc2)O[C@@H]2O[C@]3(C)CC[C@H]4[C@H](C)CC[C@@H]1[C@@]24OO3 (some centres not stated) | – | 264 nM (active) |
| N[C@@H](Cc1ccc(N(CCCl)CCCl)cc1)C(=O)O | – | 23500 nM (active) |
